Data as given in PubChem BioAssay AID652115 (Broad Institute, 2013).
Hit rate of the full screen: of about 330,000 compounds, about 3,800 (1.2%) were called active. Cut-off read from the data, not from the text of the source: active = inhibition above about 15%; inconclusive = no clear call, values can overlap the other calls; inactive = below that. The full list was thinned out, with actives kept by preference.

Target: NAD-dependent protein deacylase sirtuin-5, mitochondrial (Homo sapiens) (UniProt Q9NXA8)
Sequence (Q9NXA8 whole entry, looked up): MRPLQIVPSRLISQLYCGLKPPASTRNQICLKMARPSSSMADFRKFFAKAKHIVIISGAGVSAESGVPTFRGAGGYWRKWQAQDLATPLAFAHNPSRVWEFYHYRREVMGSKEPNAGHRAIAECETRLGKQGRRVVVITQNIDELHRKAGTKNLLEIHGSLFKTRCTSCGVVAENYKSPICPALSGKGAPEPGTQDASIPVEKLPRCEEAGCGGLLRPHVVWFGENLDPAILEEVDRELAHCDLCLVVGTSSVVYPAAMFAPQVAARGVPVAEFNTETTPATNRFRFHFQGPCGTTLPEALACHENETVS
Assay: blockers of sirtuin-5 deacylase activity – biochemical, fluorescence imaging, single point, set 5, primary screen (AID 652115)
Settings: Purified SirT5, succinyl-peptide AMC, trypsin-coupled fluorescence; at 15 µM; stronger effect = higher value

inhibition, inactive:
CN(C)C(CNC(=O)c1cc2ccccc2o1)c1ccccc1 (configuration not stated) -2.25%
C/C=C/c1ccc2c(c1)O[C@H](CN(C)Cc1ccccc1)[C@H](C)CN([C@@H](C)CO)S2(=O)=O 3.6%
COc1ccc(NC(=O)N(C)C[C@H]2OCc3ccccc3-c3ccccc3C(=O)N([C@H](C)CO)C[C@@H]2C)cc1 1.71%
O=C(Cc1cccnc1)N[C@H]1CC[C@H](CCn2cc(-c3ccccc3F)nn2)O[C@H]1CO -1.27%
CS(=O)(=O)c1ccc2nc(NC(=O)c3ccc(Cl)nc3)sc2c1 2.94%
C[C@@H]1CN([C@@H](C)CO)S(=O)(=O)c2ccc(C#CCN(C)C)cc2O[C@@H]1CN(C)S(=O)(=O)c1cccc(F)c1 2.43%
COc1ccc2c3c(n(C)c2c1)[C@H](CO)N(C(=O)Nc1cccc(F)c1)CC31CN(Cc2nccs2)C1 2.85%
CCC(=O)N[C@H]1CC[C@H](CCn2cc(-c3cccc(OC)c3)nn2)O[C@H]1CO -2.52%
CN1C(=O)c2cc(NC(=O)Cc3cccs3)ccc2OC[C@@H]2O[C@@H](CC(=O)N[C@@H]3CCN(Cc4ccccc4)C3)CC[C@H]21 -2.4%
C[C@H](NC(=O)C[C@@H]1CC[C@H](NC(=O)CN2CCOCC2)[C@H](CO)O1)c1ccccc1 -3.17%
Cc1ccc(NC(=O)Cn2c(C)csc2=O)cc1 4.07%
COCC#Cc1cnc2c(c1)C(=O)N([C@H](C)CO)C[C@H](C)[C@H](CN(C)C(=O)Nc1ccccc1OC)O2 3.78%
Cc1cccc(OCC(=O)Nc2ccccc2F)c1 -2.03%
COCC(=O)Nc1ccc2c(c1)C(=O)N(C)C[C@@H](OC)[C@@H](C)CN(C(=O)Cc1ccccn1)[C@@H](C)CO2 -3.53%
O=C(C[C@@H]1CC[C@@H](NS(=O)(=O)c2ccc(F)cc2)[C@H](CO)O1)NCc1ccc(Cl)c(Cl)c1 -7.51%
C[C@H](O)C#Cc1ccc2c(c1)O[C@@H](CN(C)C(=O)C1CCCCC1)[C@H](C)CN([C@@H](C)CO)S2(=O)=O 5.37%
O=C(C[C@H]1CC[C@H]2[C@@H](COC[C@@H](O)CN2Cc2cccc(C(F)(F)F)c2)O1)NCc1ccncc1 2.67%
CCCNC(=O)N[C@@H]1C=C[C@H](CC(=O)NC2CCC2)O[C@H]1CO -0.778%
C[C@H]1CN([C@@H](C)CO)C(=O)c2cc(-c3ccccc3F)cnc2O[C@@H]1CN(C)C -1.72%
CC(Oc1ccccc1F)C(=O)NN (configuration not stated) 5.06%
O=C(C[C@@H]1CC[C@H](NC(=O)NC2CCCCC2)[C@H](CO)O1)NCc1ccc(F)cc1 2.17%
O=C(C[C@@H]1C[C@@H]2c3cc(NS(=O)(=O)c4ccc(F)cc4)ccc3O[C@@H]2[C@H](CO)O1)NCc1cc(F)ccc1F -3.29%
C[C@@H]1CN([C@@H](C)CO)C(=O)Cc2cc(NC(=O)CCCN(C)C)ccc2O[C@@H]1CN(C)Cc1ccc(-c2ccccc2)cc1 -0.666%
COc1ccc(Br)cc1/C=N/Nc1ccc(Cl)c(C(=O)O)c1 -8.87%
CCCNC(=O)C[C@H]1C[C@@H]2c3cc(NC(=O)NC4CCCC4)ccc3O[C@@H]2[C@@H](CO)O1 -4.3%
C[C@H](CO)N1C[C@H](C)[C@H](CN(C)Cc2ccc(Oc3ccccc3)cc2)Oc2c(NC(=O)CCCCCC(=O)Nc3ccccc3N)cccc2C1=O 10.2%
CNC(=O)C[C@@H]1CC[C@@H]2[C@H](COc3ccc(NC(=O)Nc4ccccc4)cc3C(=O)N2C)O1 5.7%
Cc1ccc(S(=O)(=O)N(C)C[C@@H]2Oc3ccc(N(C)C)cc3C(=O)N([C@@H](C)CO)C[C@H]2C)cc1 -7.63%
COCCNC(=O)C1CCN(S(=O)(=O)c2ccc3c(c2)OCCO3)CC1 -1.09%
C[C@@H]1CN([C@@H](C)CO)S(=O)(=O)c2ccc(-c3ccc(F)cc3)cc2O[C@@H]1CN(C)CC1CC1 -1.76%
O=C(COC(=O)c1ccc(O)cc1O)NC(=O)c1ccccc1 0.616%
CCCNC(=O)C[C@@H]1CC[C@H]2[C@H](COc3ccc(NC(=O)CCC)cc3C(=O)N2C)O1 -0.672%
COc1ccc2c3c([nH]c2c1)[C@H](CO)N(C(=O)C1CCCCC1)CC31CCN(C(=O)c2ccncc2)CC1 -1.36%
Cn1c(CC(=O)Nc2ccc(F)cc2)nnc1SCC(=O)NC1CCCCC1 0.115%
O=C(C[C@H]1CC[C@H]2[C@@H](COC[C@@H](O)CN2C(=O)c2ccc3c(c2)OCO3)O1)NC1Cc2ccccc2C1 -1.48%
Cc1ccc(S(=O)(=O)N(C)C[C@@H]2OCCCC[C@@H](C)Oc3ccc(NS(=O)(=O)c4ccccc4)cc3C(=O)N([C@H](C)CO)C[C@@H]2C)cc1 15%
C[C@H]1CCCCO[C@@H](CN(C)Cc2ccccc2)[C@@H](C)CN([C@@H](C)CO)C(=O)c2cc(NC(=O)Cc3ccccc3)ccc2O1 2.55%
CN(C)Cc1cn(CC[C@H]2CC[C@H](NS(=O)(=O)c3ccccc3)[C@@H](CO)O2)nn1 -3.23%
CCCC(=O)Nc1ccc2c(c1)C(=O)N(C)C[C@H](OC)[C@@H](C)CN(C(C)=O)[C@H](C)CO2 0.113%
COCCCNC(=O)[C@@]1(C)c2ccccc2C(=O)N(Cc2ccc(OC(F)(F)F)cc2)[C@H]1c1ccc(CO)cc1 0.166%
CC(=O)NCc1ccc(-c2csc(NC(=O)CCCc3nc4ccccc4c(=O)[nH]3)n2)cc1 -2.85%
Cc1csc(NC(=O)c2ccc(-c3ccc(Cl)cc3Cl)o2)n1 -0.507%
C[C@@H]1CN([C@@H](C)CO)C(=O)Cc2cc(NS(=O)(=O)c3cccs3)ccc2O[C@@H]1CN(C)C(=O)Nc1ccc(C(F)(F)F)cc1 3.48%
CN(C)C(=O)C[C@H]1C=C[C@@H](NC(=O)C2CCC2)[C@@H](CO)O1 -0.42%
COC(=O)C[C@@H]1C[C@@H]2c3cc(NC(=O)NC4CCCC4)ccc3O[C@@H]2[C@@H](CO)O1 -3%
COc1ccccc1OCC(=O)O/N=C(\N)c1ccccn1 0.993%
C[C@H](CO)N1C[C@H](C)[C@@H](CN(C)C(=O)c2ccncc2)Oc2cc(/C=C/c3ccccc3)ccc2S1(=O)=O 0.659%
Nc1nnc(SCC(=O)NCC(=O)Nc2ccc(F)c(F)c2F)s1 0.518%
CCCC#Cc1ccc([C@@H]2[C@@H](CO)N3C(=O)CN(C(=O)Nc4cccc(F)c4)C[C@H]23)cc1 6.12%
COc1cc(C2C3=C(CCCC3=O)OC3=C2C(=O)CCC3)ccc1OCC(=O)Nc1ccccc1 1.24%
Cc1nn(CC(=O)Nc2ccc(F)cc2)c(=O)c2ccccc12 -1.48%
C[C@@H]1CN([C@H](C)CO)S(=O)(=O)c2ccc(C3=CCCC3)cc2O[C@H]1CN(C)C(=O)Nc1ccc2c(c1)OCO2 7.25%
CN1C(=O)c2cc(NS(=O)(=O)c3ccc(Cl)cc3)ccc2OC[C@@H]2O[C@H](CC(=O)O)CC[C@@H]21 -0.474%

inhibition, active:
COc1ccc(S(=O)(=O)Nc2ccc3c(c2)C(=O)N([C@@H](C)CO)C[C@@H](C)[C@H](CN(C)Cc2ccc(C(F)(F)F)cc2)OCCCC[C@@H](C)O3)cc1 16.7%
O=C(COC(=O)c1ccc(Br)o1)NC12CC3CC(CC(C3)C1)C2 15.6%
C[C@H](CO)N1C[C@H](C)[C@@H](CN(C)C(=O)NC2CCCCC2)Oc2c(NC(=O)Nc3ccc(F)cc3)cccc2C1=O 103%
COc1ccc(/C=C2\SC(=S)N(CC(=O)NNC(=O)c3ccncc3)C2=O)cc1 36.3%
Cc1ccc(S(=O)(=O)N(C)C[C@H]2Oc3ccc(NC(=O)Cc4cn(C)c5ccccc45)cc3CC(=O)N([C@@H](C)CO)C[C@H]2C)cc1 16.9%
O=S(=O)(Cc1ccccc1)c1nc2ccccc2n1Cc1ccccn1 21.7%
CCOc1cc(C)ccc1OCc1nnc(SCC(=O)Nc2cccc(C(=O)O)c2)n1-c1ccccc1 60.5%
Cc1ccc(S(=O)(=O)Nc2ccc3c(c2)C(=O)N([C@H](C)CO)C[C@@H](C)[C@H](CN(C)S(=O)(=O)c2ccc(C)cc2)OCCCC[C@@H](C)O3)cc1 15.5%
C[C@@H]1CN([C@@H](C)CO)C(=O)Cc2cc(NC(=O)Nc3ccc4c(c3)OCO4)ccc2O[C@@H]1CN(C)CC1CCCCC1 18.8%
Cc1ccc(S(=O)(=O)N2C[C@@H]3CCCC[C@@H]3[C@@H](C)[C@H]2c2cn(Cc3ccccc3)c3ccc(F)cc23)cc1 26.5%
CCN(c1ccccc1)S(=O)(=O)c1ccc2[nH]c(=O)[nH]c2c1 23.9%
O=C1CCC(C(=O)N2CCC(O)(c3ccccc3)CC2)CN1CCc1ccccc1 (configuration not stated) 15.1%
COc1ccc(S(=O)(=O)N(C)C[C@H]2OCCCC[C@@H](C)Oc3ccc(NS(=O)(=O)c4ccc(C)cc4)cc3C(=O)N([C@@H](C)CO)C[C@@H]2C)cc1 21.4%
C[C@@H]1CN([C@H](C)CO)C(=O)c2cc(-c3cccc(F)c3)cnc2O[C@@H]1CN(C)C 21.7%
